Residue numbers refer to the chain shown, from its start.

For the first assay, the target named is T1, GST-Ap-NF-kB RHD (Exaiptasia pallida (Aiptasia), UniProt A0A913YAJ5 2-422).
T1 sequence: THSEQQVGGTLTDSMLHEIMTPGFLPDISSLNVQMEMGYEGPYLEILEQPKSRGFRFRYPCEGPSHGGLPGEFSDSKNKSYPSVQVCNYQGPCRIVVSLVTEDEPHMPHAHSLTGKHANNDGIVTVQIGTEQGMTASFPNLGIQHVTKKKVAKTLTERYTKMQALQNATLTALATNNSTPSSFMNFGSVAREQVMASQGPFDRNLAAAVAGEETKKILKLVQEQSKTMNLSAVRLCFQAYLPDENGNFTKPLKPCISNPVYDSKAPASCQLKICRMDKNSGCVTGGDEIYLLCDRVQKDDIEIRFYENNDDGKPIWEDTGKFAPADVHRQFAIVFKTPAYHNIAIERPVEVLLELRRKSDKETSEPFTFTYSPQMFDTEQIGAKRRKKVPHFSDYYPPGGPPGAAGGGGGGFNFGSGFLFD
Kind of assay: protein-binding microarray (PBM); PBM: ~300 nM protein, 6 mM HEPES pH 7.8, 80 mM KCl, 0.5 mM EDTA, 0.5 mM EGTA, 6% glycerol, 35 ng/ul poly-dIdC, 1% milk, 1 h, room temperature; Ap Aiptasia and Nv Nematostella (sea anemones) / Co Capsaspora / Aq Amphimedon (sponge) / Dm Drosophila / Hu human; RHD is the Rel homology domain; high values mean tight binding. To be noted: dsDNA, one strand shown.
Take “CCGATTAACATCATGTTTGCGGGTGATGTTAATCGGGTCTTGATTCGCTTGACGCTGCTG”: the binding signal stood at 1.22 z-score.
As to “CCGATTAACATCATCCCTTGTCATGATGTTAATCGGGTCTTGATTCGCTTGACGCTGCTG”, the binding signal is 1.2 z-score.
“CCGATTAACATCAGGAAGGGCGGTGATGTTAATCGGGTCTTGATTCGCTTGACGCTGCTG” came in with a binding signal of 1.05 z-score.
For the sequence “CCGATTAACATCAAGTACCAGGGTGATGTTAATCGGGTCTTGATTCGCTTGACGCTGCTG”, the binding signal was found to be 1.05 z-score.
“CCGATTAACATCAGGAAATGGGATGATGTTAATCGGGTCTTGATTCGCTTGACGCTGCTG” came in with a binding signal of 1.33 z-score.
Sequence “CCGATTAACATCACCCCGCATGCTGATGTTAATCGGGTCTTGATTCGCTTGACGCTGCTG” showed a binding signal of 1.75 z-score.

Another assay addresses T2, GST-Nv-NF-kB (Cys allele) (Nematostella vectensis, UniProt E5G601 2-411).
T2 sequence: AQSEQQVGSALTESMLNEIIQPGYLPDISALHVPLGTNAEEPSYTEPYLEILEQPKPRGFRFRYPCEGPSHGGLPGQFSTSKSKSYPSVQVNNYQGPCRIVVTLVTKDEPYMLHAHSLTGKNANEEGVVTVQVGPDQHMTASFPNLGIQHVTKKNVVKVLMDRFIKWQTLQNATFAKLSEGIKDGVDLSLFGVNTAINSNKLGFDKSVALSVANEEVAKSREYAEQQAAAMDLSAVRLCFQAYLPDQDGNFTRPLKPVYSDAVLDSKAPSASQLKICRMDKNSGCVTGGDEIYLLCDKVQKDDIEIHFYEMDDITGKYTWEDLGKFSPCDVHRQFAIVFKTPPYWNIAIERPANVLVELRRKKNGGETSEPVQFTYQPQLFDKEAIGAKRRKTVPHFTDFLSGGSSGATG
The description is as above. To be noted: dsDNA, one strand shown.
As for “CCGATTAACATCATATTGGGAAATGATGTTAATCGGGTCTTGATTCGCTTGACGCTGCTG”, the binding signal turned out to be 2.26 z-score.
On to “CCGATTAACATCAATTCCCAACCTGATGTTAATCGGGTCTTGATTCGCTTGACGCTGCTG”, for which the binding signal was 2.15 z-score.
The sequence “CCGATTAACATCACTCTTCTCGGTGATGTTAATCGGGTCTTGATTCGCTTGACGCTGCTG” registered a binding signal of 1.05 z-score.
Sequence “CCGATTAACATCAGGAAATTGCCTGATGTTAATCGGGTCTTGATTCGCTTGACGCTGCTG” displayed a binding signal of 1.05 z-score.
Consider “CCGATTAACATCACCAGGTTAGGTGATGTTAATCGGGTCTTGATTCGCTTGACGCTGCTG”, for which the binding signal was 1.1 z-score.
As for “CCGATTAACATCACCTTGAACGGTGATGTTAATCGGGTCTTGATTCGCTTGACGCTGCTG”, the binding signal turned out to be 1.56 z-score.
With “CCGATTAACATCACGGAAAAAACTGATGTTAATCGGGTCTTGATTCGCTTGACGCTGCTG”, the binding signal worked out at 1.12 z-score.
On the same count and under the same terms, then “CCGATTAACATCACCGAGTTAGTTGATGTTAATCGGGTCTTGATTCGCTTGACGCTGCTG”, with 1.15 z-score.

The target of another assay is T3, GST-Nv-NF-kB (Ser allele) (Nematostella vectensis, UniProt A7UNT2 2-411).
T3 sequence: T2 sequence with Q21R, C66S, S207N, E215Q, V217A, E225K, A268E, D399E
The assay is described as above. To be noted: dsDNA, one strand shown.
Turning to “CCGATTAACATCACCGAAATTCCTGATGTTAATCGGGTCTTGATTCGCTTGACGCTGCTG”, the binding signal came to 1.53 z-score.
Still for that read-out and setting: for “CCGATTAACATCACCTAACTTGATGATGTTAATCGGGTCTTGATTCGCTTGACGCTGCTG” the value was 1.07 z-score.
As to “CCGATTAACATCATATTGGGAAATGATGTTAATCGGGTCTTGATTCGCTTGACGCTGCTG”, the binding signal was 1.92 z-score.
On to “CCGATTAACATCAATTCCCAACCTGATGTTAATCGGGTCTTGATTCGCTTGACGCTGCTG”, for which the binding signal is 1.9 z-score.
With “CCGATTAACATCACTCTTCTCGGTGATGTTAATCGGGTCTTGATTCGCTTGACGCTGCTG”, the binding signal amounted to 1.37 z-score.
The same measure, in the same setting: for “CCGATTAACATCACCAGGTTAGGTGATGTTAATCGGGTCTTGATTCGCTTGACGCTGCTG” the value was 1.85 z-score; for “CCGATTAACATCACCTTGAACGGTGATGTTAATCGGGTCTTGATTCGCTTGACGCTGCTG”, 1.73 z-score.
Turning to “CCGATTAACATCACCTGGTCGGGTGATGTTAATCGGGTCTTGATTCGCTTGACGCTGCTG”, the binding signal amounted to 1.03 z-score.
Turning to “CCGATTAACATCACGTGTGTAGGTGATGTTAATCGGGTCTTGATTCGCTTGACGCTGCTG”, the binding signal turned out to be 1.58 z-score.
On to “CCGATTAACATCACGGAAAAAACTGATGTTAATCGGGTCTTGATTCGCTTGACGCTGCTG”, for which the binding signal came to 1.13 z-score.
